The source of these data is PubChem BioAssay (Tox21).

Results filed as inconclusive are left out. Entries that show only a call come without a potency. Activity calls are given as the source filed them. Calls come from the whole dose curve; as a rule, active = well fitted cell-killing curve with a large enough effect in the repeat runs; inconclusive = weak or mixed curves, or effect the other way; inactive = flat fitted curve, though single readings scatter.
Potency is the fitted concentration of half-maximal effect.

The assay in a line: qHTS RealTime-Glo MT Cell Viability Assay in HEK293 cells - 0 hour (AID 1224880). Note: nearly all actives have a fitted effect of over 45% in size. The conditions noted are these: RealTime-Glo luminescence; series mostly up to 76.8 µM. Put shortly: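 Cells were seeded together with NanoLuc luciferase and a prosubstrate that viable cells reduce to a luciferase substrate. After a 5 h incubation at 37 C/5% CO2, compounds were added and luminescence was measured repeatedly during 40 h of treatment.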
For orientation: In qHTS, concentration-response curves come from the screen itself.
On to `O=C=Nc1ccc(Cl)c(Cl)c1`, for which the Potency entry was “inactive”.
In the case of `CCOC(C)=O`, the Potency entry was “inactive”.
Under `C=CC(=O)[O-].C=CC(=O)[O-].[Zn+2]` stands “inactive”.
Under `C/C=C/C=C/C=O` stands “inactive”; under `O=C(O)c1cccc(-c2noc(-c3ccccc3F)n2)c1`, “inactive”; under `CC(C)=CCC1C(=O)N(c2ccccc2)N(c2ccccc2)C1=O`, “inactive”.
Regarding `CCOC(=O)c1ccc(OCCN2C[C@H](O)[C@@H](O)[C@H](O)[C@H]2CO)cc1`, the Potency result is “inactive”.
In the case of `CCC(=O)OC` it was “inactive”; in that of `CCC=CC#N`, “inactive”.
In the case of `CCCCCCC(C)(C)C(=O)O` it was “inactive”; in that of `CCCC(=O)C(=O)O`, “inactive”; in that of `Cc1[nH]cnc1CN1CCc2c(c3ccccc3n2C)C1=O`, “inactive”.
For `C[C@H]1C[C@H](O)c2ccsc2S1(=O)=O`, the Potency result is “inactive”.
In the case of `CN1C(C(=O)Nc2ccccn2)=C(O)c2sccc2S1(=O)=O` it was “inactive”.
With `CCC(C)COC(C)=O` (stereo not given), the Potency result was “inactive”.
Turning to `C[C@]12CC[C@@H]3c4ccc(O)cc4CC[C@H]3[C@@H]1CC[C@@H]2OC(=O)CCC1CCCC1`, the Potency result is “inactive”.
In the case of `FC(F)(F)c1ccccc1Cl` it was “inactive”.
For `O=c1[nH]c2ccc(Cl)cc2o1`, the Potency entry was “inactive”.
Regarding `Brc1cc(Br)c(Oc2cc(Br)c(Br)cc2Br)cc1Br`, the Potency result is “inactive”.
With `Cc1c(C)c2c(c(C)c1OC(=O)CCC(=O)OCCO)CC[C@@](C)(CCC[C@H](C)CCC[C@H](C)CCCC(C)C)O2`, the Potency result was “inactive”.
Under `CCc1ccccc1` stands “inactive”; under `OC[C@H]1O[C@@H](n2cnc3c(=S)nc[nH]c32)[C@H](O)[C@@H]1O`, “inactive”; under `O=C(O)CCC(=O)C(=O)O`, “inactive”.
On to `C=C(C)CCCC(C)CCO` (stereo not given), for which the Potency result was “inactive”.
Consider `CCCCCC[C@@H](O)C/C=C\CCCCCCCC(=O)O`, for which the Potency entry is “inactive”.
Under `CCCCC(CC)CN` (stereo not given) stands “inactive”.
Regarding `CC1=C(Br)C(=O)C(Br)=C/C1=C(/c1ccccc1S(=O)(=O)O)c1cc(Br)c(O)c(Br)c1C`, the Potency is 33.3 µM (active).
Turning to `O[C@@H]1CO[C@H]2[C@@H]1OC[C@@H]2O`, the Potency entry is “inactive”.
Consider `CCCCCCCCCCC(=O)O`, for which the Potency entry was “inactive”.
Regarding `CC1(C)[C@H](C(=O)O)N2C(=O)C[C@H]2S1(=O)=O`, the Potency result is “inactive”.
With `CN1CC(=O)N2[C@H](c3ccc4c(c3)OCO4)c3[nH]c4ccccc4c3C[C@@H]2C1=O`, the Potency entry is “inactive”.
As for `O=C(/C=C/c1ccccc1)OCCc1ccccc1`, the Potency entry was “inactive”.
Under `Nc1cccc2c1CN(C1CCC(=O)NC1=O)C2=O` (stereo not given) stands “inactive”; under `Cc1ccccc1S`, “inactive”; under `CN1C(=O)OC(C)(C)C1=O`, “inactive”.
Under `Oc1cccc(O)c1O` stands “inactive”; under `COc1cc(C(=O)NCCCCCC(=O)O)cc(OC)c1OC`, “inactive”; under `CCOC(=O)[C@H](CCc1ccccc1)N[C@@H](C)C(=O)N(CC(=O)O)C1Cc2ccccc2C1`, “inactive”.
In the case of `C=C/C(C)=C/C/C=C(\C)CCC=C(C)C`, the Potency entry was “inactive”.
In the case of `CCOC(=O)OC(C)OC(=O)[C@@H]1N2C(=O)[C@@H](NC(=O)[C@H](N)c3ccccc3)[C@H]2SC1(C)C` (stereo not given in full), the Potency result was “inactive”.
